Screening data as filed in PubChem BioAssay.
GRK2 aptamer HTS – compounds blocking aptamer binding on GRK2 – biochemical, human GRK2, bead flow cytometry, HTS, primary screen; inhibition of aptamer binding, % at 10 µM; 330,000 tested, 0.59% active; FAM-aptamer displacement from GRK2; Beta-adrenergic receptor kinase 1 (Homo sapiens), P25098;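 active = inhibition of aptamer binding above 40%, roughly 3 SD of noise, on plates passing a quality check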;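 note: median bead fluorescence of bound FAM aptamer so fluorescent compounds give negative values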
Target sequence (P25098 whole entry, looked up): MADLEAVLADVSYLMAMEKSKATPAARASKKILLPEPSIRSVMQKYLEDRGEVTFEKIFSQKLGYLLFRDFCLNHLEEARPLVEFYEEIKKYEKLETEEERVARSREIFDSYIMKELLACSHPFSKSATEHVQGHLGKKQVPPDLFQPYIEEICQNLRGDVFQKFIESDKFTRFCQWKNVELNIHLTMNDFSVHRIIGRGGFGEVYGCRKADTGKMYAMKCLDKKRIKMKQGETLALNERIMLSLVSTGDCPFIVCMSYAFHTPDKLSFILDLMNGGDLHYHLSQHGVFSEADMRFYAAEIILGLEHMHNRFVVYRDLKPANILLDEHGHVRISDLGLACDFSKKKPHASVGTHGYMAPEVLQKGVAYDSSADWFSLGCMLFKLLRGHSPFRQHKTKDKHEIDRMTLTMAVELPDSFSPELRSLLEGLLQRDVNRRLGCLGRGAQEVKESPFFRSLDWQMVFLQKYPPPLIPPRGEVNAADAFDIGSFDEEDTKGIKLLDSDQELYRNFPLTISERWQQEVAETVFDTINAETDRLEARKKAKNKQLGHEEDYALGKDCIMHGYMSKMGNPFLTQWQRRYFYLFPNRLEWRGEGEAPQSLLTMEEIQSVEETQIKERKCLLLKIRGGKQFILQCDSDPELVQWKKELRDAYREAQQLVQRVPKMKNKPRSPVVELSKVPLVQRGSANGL
APOBEC3G inh – APOBEC3G DNA deaminase inhibitors, primary screen, biochemical, fluorescence, single-stranded DNA substrate, uHTS | DNA dC->dU-editing enzyme APOBEC-3G (Homo sapiens), Q9HC16 | recombinant A3G, ssDNA deamination FAM/TAMRA fluorescence | inhibition, % at 20 µM | 330,000 tested, 0.28% active | AID 493012, 2011;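 active = inhibition of at least 40% at 20 µM, with no more than 30% in the related APOBEC3A deaminase screen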;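 note: plate controls were DMSO wells with A3G for no effect and wells lacking A3G enzyme for full effect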
A3A deaminase – APOBEC3A ssDNA deaminase inhibitors, primary screen, selectivity assay for APOBEC3G inhibitor project, biochemical, FAM/TAMRA oligo cleavage fluorescence | AID 493011, 2011 | 330,000 tested, 0.41% active | inhibition, % at 20 µM | recombinant A3A, FAM/TAMRA ssDNA deamination fluorescence;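 active = at least 40% inhibition at 20 µM here, with at most 30% in a related deaminase screen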;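 note: plate controls were A3A with DMSO for no effect and wells lacking A3A enzyme for full effect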
VLA-4 inh – inhibition in human VLA-4 binding assay, primary screen, VLA-4 allosteric modulator project, MLPCN library, flow cytometry, VLA-4 expressing cells | Integrin alpha-4 (Homo sapiens), P13612 | ligand binding flow cytometry | inhibition, % (about 7 µM as worked out from the volumes in the protocol) | 330,000 tested, 0.2% active; in the data active = inhibition above about 50%
GRK2 CP1 – GRK2 aptamer-displacing inhibitors, retest, confirmation, biochemical, cherry pick 1, bead flow cytometry. shares compounds with GRK2 aptamer HTS. bead-bound GRK2, FAM-aptamer displacement. aptamer displacement, % at 10 µM. 2,000 tested, 4% active. AID 504451, 2011;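 active = aptamer displacement above 40%, near three times the noise of non-fluorescent compounds, on plates passing quality checks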;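 note: negative values mostly reflect intrinsic compound fluorescence rather than true enhancement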
Aptamer quench SP – quenches fluorescent RNA aptamer, GRK2 hit artifact. 2,000 tested, under 10 active. Carboxyfluorescein RNA aptamer on beads, flow cytometry quenching; hits give low values. shares compounds with GRK2 aptamer HTS. fluorescence response (% of DMSO), % at 10 µM;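 active = compounds that quench the bead-bound fluorescent RNA probe, cutting fluorescence to under half of the solvent control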;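 note: counterscreen run without GRK2 so only probe quenching by compound is measured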
GRK2 CP2 – GRK2 aptamer-displacing inhibitors, hit retest, confirmation, biochemical, cherry pick 2, bead flow cytometry | shares compounds with GRK2 aptamer HTS | bead-bound GRK2, FAM-aptamer displacement | inhibition of aptamer binding, % at 10 µM | 360 tested, under 10 active;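 active = inhibition of aptamer binding above 40%, about triple the noise seen with nonglowing compounds, on plates passing quality control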;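 note: negative values mostly come from compounds that fluoresce themselves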
FAM quench CP2 – aptamer fluorescence quenching in GRK2 counter-screen; 360 tested, under 10 active; fluorescence response vs DMSO, % at 10 µM; shares compounds with GRK2 aptamer HTS; AID 588494; carboxyfluorescein RNA aptamer beads, flow cytometry quenching; hits give low values;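 active = response vs DMSO under 50%, meaning signal dropped by over half, treated as fluorescence quencher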;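 note: labelled aptamer on streptavidin beads without GRK2 as a quench counter-screen; 100% = bead fluorescence of DMSO wells and lower means quenching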
An asterisk follows results filed as active; nt = not tested or not shown. This is a sample that favours compounds with a hit; in the whole collection about 1.4% have one here.

SMILES	GRK2 aptamer HTS	APOBEC3G inh	A3A deaminase	VLA-4 inh	GRK2 CP1	Aptamer quench SP	others
Cc1ccc(S(=O)(=O)N2CCOCC2)cc1C(=O)Nc1ccc(N2CCCCCC2)cc1	nt	-4	-3	nt	nt	nt
COc1ccc(C2=NO[C@@H]3C(=O)N(c4ccc(C)cc4C)C(=O)[C@H]23)cc1OC	0	-4	-8	10	nt	nt	GRK2 CP2=-3;FAM quench CP2=104
O=S(=O)(c1cccc(Cl)c1Cl)N1CCCCC1	82*	-4	-9	5	0	101
Cc1ccc(Cl)cc1NC(=O)COC(=O)c1ccccc1O	85*	2	5	4	-5	98
CCn1c(/C=C/Nc2ccccc2)[n+](CC)c2cc(Cl)c(Cl)cc21	0	7	30	21	nt	nt
COC(=O)CCCCCCCCC(O)CN(C)C (stereo not drawn)	0	0	1	-10	nt	nt
O=C(CCS(=O)(=O)c1ccc2c(c1)NC(=O)CS2)NCCc1ccccc1	0	-3	-1	-13	nt	nt	GRK2 CP2=7;FAM quench CP2=99
O=S(=O)(c1ccc(Nc2ccc(-c3ccc4c(c3)OCCO4)nn2)cc1)N1CCCC1	5	1	-1	6	nt	nt
CCOc1ccc(S(=O)(=O)N2CCN(C(=O)c3cc([N+](=O)[O-])ccc3N3CCOCC3)CC2)cc1	0	4	21	0	nt	nt
COc1ccc(C(=O)O/N=C2\C(=O)N(C)c3ccccc32)cc1	2	-8	-13	15	nt	nt
COC(=O)c1ccc(C(C(=O)NC2CCCCC2)N(C(=O)Cc2cccs2)C2CC2)cc1 (stereo not drawn)	86*	-6	-2	10	18	98
Cc1cccc(-c2n[nH]c(=S)n2/N=C/c2ccc(C)s2)c1	3	-2	2	1	nt	nt
CCCSc1nn2c(=O)c3ccccc3nc2s1	0	-4	-2	-6	nt	nt
COc1cccc(NC(=O)C(C)NS(=O)(=O)c2ccc(Br)cc2)c1 (stereo not drawn)	41*	-2	-2	13	nt	nt	GRK2 CP2=-10;FAM quench CP2=99
Oc1cccc(/C=N/N=C/c2cccc(O)c2O)c1O	2	-2	-5	7	nt	nt
COc1ccccc1-n1cnnc1SCC(=O)N1CCN(S(=O)(=O)c2ccccc2)CC1	0	-4	-2	12	nt	nt
Cc1ccc(NC(=O)COC(=O)C2(CC(=O)NC(C)(C)C)CCCC2)cc1C	20	-8	-2	6	-1	99
CCN(C(=O)CN1c2ccccc2CC1C)c1c(N)n(Cc2ccccc2)c(=O)[nH]c1=O (stereo not drawn)	1	8	-2	2	4	95
Cc1ccc(S(=O)(=O)c2nnn3c2nc(NCCCN2CCCC2=O)c2ccccc23)cc1C	0	-2	-2	-123	nt	nt
COc1ccc(OC)c(NC(=O)CCS(=O)(=O)c2cc3c(cc2C)NC(=O)CO3)c1	0	1	-2	25	nt	nt	GRK2 CP2=-3;FAM quench CP2=106
COCc1c(C(=O)N/N=C\c2cccs2)nnn1-c1nonc1N	0	-12	-3	8	nt	nt
C=CCc1cccc2cc(C(=O)Nc3ccc(F)cc3)c(=O)oc12	5	-9	0	6	nt	nt
Cc1nc2c(ccc3c2ccc2nc(C)sc23)s1	2	-9	-6	5	nt	nt	GRK2 CP2=15;FAM quench CP2=100
Cn1c(CCC(N)=O)nnc1SCC(=O)Nc1ccccc1C(=O)NC1CC1	75*	-6	0	-6	-17	98
Cc1ccc(S(=O)(=O)C2(C(=O)Nc3ccc(F)cc3)CC2)cc1	2	-3	-1	17	nt	nt
SMILES	GRK2 aptamer HTS	APOBEC3G inh	A3A deaminase	VLA-4 inh	GRK2 CP1	Aptamer quench SP	others
Cc1ccc(N2CC(C(=O)NC(C)CCc3ccccc3)CC2=O)cc1 (stereo not drawn)	2	-9	2	20	nt	nt
CC(=O)c1cccc(NC(=O)CCS(=O)(=O)c2cccc3nonc23)c1	2	-8	-1	10	nt	nt	GRK2 CP2=-21;FAM quench CP2=110
CN(CC(=O)Nc1c(Cl)cccc1Cl)C(=O)CCc1nc2sc3c(c2c(=O)[nH]1)CCCC3	0	1	8	9	-1	94
COc1ccc(NC(=O)Cc2ccc(Cl)cc2)cc1NC(=O)c1ccco1	70*	-11	-2	-6	-7	95
CN(C)CCNC(=O)c1c(NC(=O)c2ccccc2)sc2c1CCCC2	0	-5	-6	7	nt	nt
CCOC(=O)C1=C(C)NC(=O)NC1c1ccc(OC(=O)c2ccco2)cc1 (stereo not drawn)	2	-6	-2	-10	nt	nt
Clc1ccc2c(N/N=C/c3cccc(Br)c3)ccnc2c1	73*	nt	nt	-12	0	93
O=C(CCN1CCOCC1)N1CCc2c([nH]c3ccccc23)C1c1cccc(Cl)c1 (stereo not drawn)	0	-3	-5	10	1	93
CCOC(=O)c1ccc2nc(NC(=O)C(C)C)sc2c1	62*	-7	1	23	-1	97
O=c1[nH]nc(Cc2ccc([N+](=O)[O-])cc2)c2ccccc12	86*	-11	-5	12	12	98
COc1ccc(C2CC3(CC(C)(C)NC(=S)N3)Oc3cc(O)cc(C)c32)cc1 (stereo not drawn)	0	-9	-2	18	nt	nt
Cc1nc(NC(=O)COC(=O)C2=NNC(=O)CC2)c(Cl)cc1Cl	55*	0	0	1	0	94
Cc1coc2c(C)c3oc(=O)c(CCC(=O)NCCN4CCOCC4)c(C)c3cc12	0	-2	1	16	nt	nt
O=C(NC1CC(=O)N(c2ccc3c(c2)OCCO3)C1)N1CCCCC1 (stereo not drawn)	0	0	0	-14	nt	nt
Cc1ccc(Cl)c(OCC(=O)NC2CCN(Cc3ccccc3)CC2)c1	0	-7	0	1	nt	nt
CC1=C(C(=O)Nc2cc(C(=O)N(C)Cc3ccccc3)ccc2C)SCCO1	2	-7	-7	12	1	102
COc1ccc(-n2nc(C(=O)NCc3cc(OC)ccc3OC)c3c4ccccc4n(C)c3c2=O)cc1	77*	-3	-1	3	-2	102
COc1ccc(C)cc1N1CC(C(=O)Nc2ccccc2N2CCCCC2)CC1=O (stereo not drawn)	78*	-7	2	-1	-2	97
O=C(NC1CC1)c1cccc(Nc2ccc(-c3ccc4c(c3)OCCO4)nn2)c1	3	-1	7	-17	11	103
COc1cc(/C=N/NC(=S)NCC2CCCO2)cc(OC)c1OC (stereo not drawn)	0	-4	-3	10	nt	nt
